Shown are actives, neighbours in structure and some others; about 3.3% of the full set was active somewhere.
RE007 growth inh: less growth of the S. pombe RE007 Vpr strain; S. pombe RE007 Vpr strain, BacTiter-Glo ATP luminescence, 24 h; Potency, µM (highest dose often 92.2 µM), without a hit: at the top dose activity change, negative = less growth, hits mostly inhibitors; 0.21% of 360,000 active; active = well fitted falling curve with a large enough effect; inconclusive = small, poorly fitted or top-dose-only effect; inactive = no such curve, though single readings can be large or run the other way; note: % is set by controls: 0 for no effect and ±100 for the full control effect; nearly all actives have a fitted effect of over 50% in size
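Fission yeast strain RE007, carrying one chromosomally integrated HIV-1 vpr copy, was seeded at OD 0.01 in PMG+AL medium with 23 nL pinned compound. After 24 h at 30 °C and 99% humidity, viability was read by BacTiter-Glo luminescence.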
AmpC no deterg: blocks E. coli AmpC beta-lactamase in detergent-free assay. P00811. AmpC nitrocefin hydrolysis, absorbance 480 nm, 0.0001% Triton. Potency, µM (highest dose often 57.1 µM), without a hit: top-dose activity change, negative = inhibition, hits mostly inhibitors. 0.52% of 330,000 active;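 note: plate controls were no compound for no effect and no enzyme for full effect; nearly all actives have a fitted effect of over 20% in size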
Target sequence (P00811 whole entry, looked up): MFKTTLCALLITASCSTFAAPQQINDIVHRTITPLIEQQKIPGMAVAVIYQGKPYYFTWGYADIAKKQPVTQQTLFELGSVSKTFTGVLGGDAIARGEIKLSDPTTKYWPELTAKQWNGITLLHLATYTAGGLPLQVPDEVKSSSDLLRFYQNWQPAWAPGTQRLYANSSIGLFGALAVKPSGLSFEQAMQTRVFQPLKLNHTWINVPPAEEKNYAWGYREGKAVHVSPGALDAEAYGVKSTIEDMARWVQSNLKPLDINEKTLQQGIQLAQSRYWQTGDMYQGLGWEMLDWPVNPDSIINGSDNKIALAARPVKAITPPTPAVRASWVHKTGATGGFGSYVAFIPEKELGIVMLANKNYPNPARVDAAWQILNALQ
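AmpC (5.3 nM in the dispensed reagent) in 20 mM phosphate pH 7.0 with 0.01% (detergent screen) or 0.0001% Triton X-100 was preincubated with compounds for 15 min at room temperature. Nitrocefin was then added from an 800 uM solution, and hydrolysis was followed at 480 nm.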
TbPYK inhibitor: inhibitors of Trypanosoma brucei pyruvate kinase | Q57TT1 | TbPYK enzyme, Kinase-Glo Plus ATP luminescence, 45 min | Potency, µM (series often up to 76.8 µM), for inactives: at the highest dose activity, negative = inhibition, actives largely listed as inhibitors | 0.12% of 410,000 active | AID 624173; note: % is set by controls: 0 for no effect and ±100 for the full control effect; nearly all actives have a fitted effect of over 50% in size
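Luminescent Kinase-Glo Plus end-point after 45 min room-temperature reaction of T. brucei pyruvate kinase started with 130 uM ADP (final). Buffer TEA 50 mM pH 7.2 with KCl, MgCl2, BSA, Tween-20; titration-based qHTS with fitted concentration-effect curves.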
SARS PLP yeast: inhibitors of SARS-CoV papain-like protease in yeast | S. cerevisiae expressing SARS-CoV PLpro, growth rescue | Potency, µM (top dose mostly 32.9 µM), for the others: at the top dose activity, positive = growth rescue, usual class: activators | 0.19% of 330,000 active; calls by dose curve; note: 0% is about no effect; nearly all actives have a fitted effect of over 55% in size
Sm TGR block: inhibitors of Schistosoma mansoni thioredoxin glutathione reductase; Potency, µM (titrated, usually from 114 µM), without a hit: top-dose activity change, negative = inhibition, most hits filed as inhibitors; 3% of 360,000 active; purified TGR, DTNB reduction, TNB absorbance 405 nm; Q962Y6; note: % is set by controls: 0 for no effect and ±100 for the full control effect; nearly all actives have a fitted effect of over 60% in size
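First, TGR (20 nM dispensed) and NADPH were mixed with compound. Second, a 15 min room-temperature incubation followed. Third, further NADPH and then DTNB were added to start the reaction. Finally, TNB absorbance was monitored kinetically.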
AmpC inh detg: AmpC beta-lactamase inhibition with detergent present. P00811. AmpC hydrolysis of nitrocefin, absorbance 480 nm, 0.01% Triton. Potency, µM (highest dose often 114 µM), inactives show at the highest dose activity change, negative = inhibition, actives largely listed as inhibitors. 0.041% of 370,000 active. AID 485294;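 note: 0% = no-compound wells and -100% = no-enzyme wells; nearly all actives have a fitted effect of over 25% in size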
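AmpC (5.3 nM in the dispensed reagent) in 20 mM phosphate pH 7.0 with 0.01% (detergent screen) or 0.0001% Triton X-100 was preincubated with compounds for 15 min at room temperature. Nitrocefin was then added from an 800 uM solution, and hydrolysis was followed at 480 nm.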
An asterisk follows results filed as active; u = inconclusive; x = not tested or not shown; [ ] = another dose, or the depositor's remark. Unless noted, calls come from the whole dose curve; as a rule, active = well fitted curve in the direction sought with a large enough effect; inconclusive = small, poorly fitted or top-dose-only effect, or another doubt; inactive = no such curve, though single readings can be large; an effect the other way counts as inactive or inconclusive. Potency is the fitted concentration of half-maximal effect.

SMILES	RE007 growth inh	AmpC no deterg	TbPYK inhibitor	SARS PLP yeast	Sm TGR block	AmpC inh detg
CC(C)=CCc1c(O)ccc2c1OC(c1ccc(O)c(O)c1)CC2=O (stereo not given)	2.7%	-52.7%	-11.4%	0.9%	56.2µM*	3.4%
O=C(CSc1nnc(C2COc3ccccc3O2)o1)N1CCCCC1 (stereo not given)	11.4%	0.2%	-5.3%	-1.5%	3.9%	-14.3%
CC(=O)SCC(CC(=O)c1ccc(C)cc1)C(=O)O (stereo not given)	x	x	15.7%	x	x	x
Cc1ccc(-c2ccccc2NC(=O)C2C3C=CC(C3)C2C(=O)O)o1 (stereo not given)	u	-22.1%	-1.7%	-17.4%	35.5µM*	-1.5%
Cc1cccc(NC(=O)c2ccc3[nH]c(C)cc(=O)c3c2)c1	x	x	-2.4%	x	1.1%	26.7%
COc1ccc(C(=O)/C=C/C(=O)N(CC(=O)NC2CCCCC2)Cc2ccc(F)cc2)c(O)c1	-4.2%	30.8%	-19.0%	1.2%	3.55µM*	1.8%
CC1=CC(=Nc2c(C)n(C)n(-c3ccccc3)c2=O)C=C(C)C1=O	x	-18.1%	u	4.6%	50.1µM*	-10.2%
Cc1nc2c3c(sc2c(=O)[nH]1)NC(=O)CC3c1ccccc1Cl (stereo not given)	2.6%	-0.5%	1.0%	1.3%	-13.0%	0.0%
COc1ccccc1C(=O)N(Cc1nc(-c2cccc(C)c2)no1)C(C)C	x	x	-8.4%	x	8.0%	18.3%
COCCn1c(C)cc(O)c(C(c2ccc(C)cc2)N2CCCCC2)c1=O (stereo not given)	x	x	-6.5%	x	8.91µM*	15.1%
Cc1ccc(-c2cn3c(n2)sc2cc(C(=O)NCc4cccs4)ccc23)cc1	x	x	-3.5%	x	-9.2%	3.7%
COc1ccc(C(=O)CSc2nnc(-c3ccccn3)n2Cc2ccco2)cc1	-11.5%	71.6%	-14.0%	-1.7%	50.1µM*	u
COC(=O)c1ccc(Cl)cc1NC(=O)NC(C)c1c(-n2cccc2)sc(C)c1C (stereo not given)	x	x	-3.8%	x	-7.5%	-0.6%
Cc1ccccc1Nc1nc(CSc2nnc(-c3ccoc3C)n2C)cs1	-3.2%[3.69 µM]	-10.9%	x	-9.0%	35.5µM*	-11.2%
CCN=C(N/N=C/c1ccc([N+](=O)[O-])cc1)SC	-15.1%	-26.2%	u	-1.8%	44.7µM*	-13.0%
Cc1ccc(C(=O)c2cn(CC(=O)NC3CCCCC3)c3nc(C)ccc3c2=O)cc1	x	x	-9.2%	x	-3.2%	23.9%
COc1ccc(CCNC(=O)C2CCCN(S(=O)(=O)c3ccc(F)cc3)C2)cc1 (stereo not given)	-15.6%	14.6%	2.3%	-1.3%	89.1µM*	-0.5%
Nc1sccc1C(=O)c1ccc(Cl)cc1	u	-56.4%	-7.7%	-13.7%	-13.0%	1.3%
COc1ccc(/C=C2/C(=O)NC(=O)N(C3CCCCC3)C2=O)cc1CSc1ccccn1	x	-28.3%	x	0.2%	35.5µM*	u
S=C(Nc1ccccc1Cl)Nc1ccc(Cl)cc1Cl	-3.2%	-12.1%	-4.0%	-1.8%	25.1µM*	0.7%
CCc1cc2c(cc3c(=O)n(CC(=O)NC(C)c4ccccc4)ncn32)s1 (stereo not given)	x	x	-8.3%	x	0.4%	-1.7%
Cc1c(/C(O)=C2\C(=O)C(=O)N(CCN(C)C)C2c2ccccc2)cnn1-c1ccccc1 (stereo not given)	-9.8%	-3.1%	5.8%	0.5%	12.6µM*	-12.7%
COc1cc(CN2CCCC(C(=O)c3sccc3C)C2)cc(OC)c1O (stereo not given)	-15.8%	-19.1%	-9.5%	-2.1%	15.8µM*	-0.2%
CN(C)C(=O)C(=O)c1c(-c2ccccc2)cc2ccccn12	8.7%	-1.7%	-2.4%	2.2%	-1.5%	-0.1%
c1ccc(Cn2ncc3c(N4CCN(C(c5ccccc5)c5ccccc5)CC4)ncnc32)cc1	-1.3%	-0.4%	-3.6%	-2.3%	44.7µM*	u
SMILES	RE007 growth inh	AmpC no deterg	TbPYK inhibitor	SARS PLP yeast	Sm TGR block	AmpC inh detg
CC(C)C(C(=O)O)N1C(=O)/C(=C/C=C/c2ccco2)SC1=S (stereo not given)	-21.5%	-50.2%	-17.8%	16.8%	11.2µM*	u
COCCNC(=O)CN1C(=O)c2cccnc2Sc2ccccc21	x	x	-0.2%	x	-9.9%	1.1%
CCOc1ccc(CCNC(=O)CCCc2nnc3n(CC)c(=O)c4sccc4n23)cc1	x	x	4.3%	x	-7.1%	-7.6%
Oc1ccc2c3c1O[C@H]1[C@@H](O)CC[C@@]4(O)[C@@H](C2)N(CC2CCC2)CC[C@]314	-21.3%	-20.2%	-6.3%	x	-11.4%	u
C=CCN1c2ccc(Br)cc2C(=O)CS1(=O)=O	1.0%	3.98µM*	-1.5%	1.8%	-0.2%	-1.3%
CCc1c(C)sc(NC(NC(C)=O)(C(=O)OC)C(F)(F)F)c1C#N (stereo not given)	-12.5%	-8.4%	6.1%	5.9%	50.1µM*	-6.1%
Cc1cccc(N2CCN(C(=O)CS(=O)(=O)Cc3nc(-c4ccccc4C)oc3C)CC2C)c1 (stereo not given)	x	x	5.4%	x	5.7%	7.9%
Cc1csc2ncc(C(=O)N3CCc4ccccc43)c(=O)n12	-0.7%	x	7.2%	x	x	x
COc1cccc(NC(=O)CCc2c(C)nc3c4cccnc4nn3c2C)c1	x	x	-4.6%	x	2.0%	12.0%
COC(=O)C1C/C(=N\NS(=O)(=O)c2ccc(C)cc2)c2sccc2C1 (stereo not given)	11.2%	-23.2%	-3.4%	-1.9%	-7.1%	-2.8%
CCOc1ccc(CCNC(=O)CS(=O)Cc2nc(-c3ccc(C)cc3)oc2C)cc1OCC (stereo not given)	-9.0%	171.3%	-0.7%	4.2%	-23.6%	-3.6%
COCCn1c(SCC(=O)c2ccc(OC)cc2)nc2cc(C(=O)NC3CCCC3)ccc2c1=O	x	x	-3.3%	x	6.8%	2.5%
C/C=C\C=C\C(=O)N1CC2(CC(c3cccc(NC(=O)CC)c3)=NO2)C[C@H]1C(N)=O (stereo not given in full)	-2.8%	42.0%	-19.9%	2.4%	2.51µM*	0.8%
CC(=O)c1cccc(NC(=O)c2ccc3c(c2)N(Cc2ccc(C)cc2)CCS3)c1	x	x	1.0%	x	8.0%	13.3%
CCOc1ccc(OCCC(=O)OCC(=O)N2CCN(S(=O)(=O)c3ccc(C)cc3)CC2)cc1	7.0%	-9.1%	-3.5%	6.7%	50.1µM*	-13.4%
COc1cccc(N2C(=O)/C(=C/c3ccc(C)o3)C(=O)NC2=S)c1	1.5%	-46.2%	u	2.6%	1.78µM*	-1.4%
O=C(NCCS(=O)(=O)N1CCN(c2ccc(F)cc2)CC1)C(c1ccccc1)c1ccccc1	x	x	4.9%	x	-11.7%	-2.2%
N#C/C(=C\c1ccc(N2CCOCC2)o1)c1ccccc1	u	8.0%	-27.9%	-5.1%	1.12µM*	4.2%
Cn1cc(C(=O)[C@@H]2CCc3[nH]cnc3C2)c2ccccc21	x	x	1.6%	x	x	x
N#C/C(=C/c1ccc(N2CCOCC2)o1)C(=O)NC1CCCCC1	7.7%	2.5%	-8.1%	0.7%	31.6µM*	2.7%

Assay outcomes deposited in PubChem BioAssay by National Center for Advancing Translational Sciences (NCATS).
